Source: PubChem
This is a sample that favours compounds with a hit; in the whole collection about 4.2% have one here.
Sfp PPTase inh – qHTS Assay for Inhibitors of Bacillus subtilis Sfp phosphopantetheinyl transferase (PPTase); Biochemical Sfp PPTase activity, qHTS; 4'-phosphopantetheinyl transferase ffp (Bacillus subtilis), Q9F4F7; hit rate 3.5% among 310,000; Potency, µM, without a hit: largest response in the series, negative = inhibition, usual class: inhibitors; AID 1490, 2009;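 note: the enzyme is Sfp with the accession as filed and its product quenches rhodamine fluorescence; potency is the fitted concentration of half-maximal effect; 0% = enzyme reaction without inhibitor and -100% = no enzyme wells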
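Fluorescence-quenching assay: 15 nM Sfp-PPTase preincubated 15 min at room temperature with compound, then 5 uM rhodamine-CoA and 12.5 uM BHQ-2-labelled YbbR peptide added. Fluorescence (ex 525/em 598 nm) read at start and after 30 min; difference gives rate.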
ClpP mod – qHTS Assay for Activators of ClpP; Potency, µM (titrated, usually from 57.5 µM), inactives show at the top dose activity change, negative = active; hit rate 1.9% among 340,000; purified B. subtilis ClpP, FRET peptide cleavage, 20 min; active = well fitted falling curve with a large enough effect; inconclusive = small, poorly fitted or top-dose-only effect; inactive = no such curve, though single readings can be large or run the other way; note: potency is the fitted concentration of half-maximal effect; the source files actives as falling curves though it sought activators and does not explain the sign; nearly all actives have a fitted effect of over 65% in size
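Buffer: 100 mM Tris/HCl pH8, 100 mM KCl, 0.05% low protease BSA, 2.5% glycerol, 0.01% Tween-20. ClpP 10 microg/mL final; 20 min RT; delta FRET normalized to ADEP and DMSO controls.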
TCR activator – Activators of T cell receptors: qHTS campaign | primary human leukocytes, anti-CD3, IL-2 HTRF, 48 h | Potency, µM (titrated, usually from 9.22 µM), inactives show at the top dose activation of IL-2 secretion, actives largely listed as activators | 330,000 tested, under 10 active | AID 504894, 2011; note: % of control where 0% means no effect
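Using a-CD3 beads without co-stimulation, primary human leukocytes were exposed to compounds for 48 hr. An HTRF IL-2 kit measured the cytokine, with europium-to-d2 energy transfer producing emission at 665nm upon 320nm excitation.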
uPA surface inh – qHTS for Inhibitors of Cell Surface uPA Generation; cell surface uPA generation assay, qHTS; Potency, µM (doses to about 38.3 µM), for inactives: top-dose activity change, negative = inhibition, actives largely listed as inhibitors; hit rate 0.31% among 330,000; AID 540303, 2011; active = well fitted inhibition curve with a large enough effect; inconclusive = small, poorly fitted or top-dose-only effect; inactive = no such curve, though single readings can be large or run the other way; tested in mouse RAW 264.7 cells; note: potency is the fitted concentration of half-maximal effect; % is set by controls: 0 for no effect and ±100 for the full control effect; nearly all actives have a fitted effect of over 55% in size
Numbers without * were called inactive; [ ] = another dose, or the depositor's remark. Unless noted, calls come from the whole dose curve; as a rule, active = well fitted curve in the direction sought with a large enough effect; inconclusive = small, poorly fitted or top-dose-only effect, or another doubt; inactive = no such curve, though single readings can be large; an effect the other way counts as inactive or inconclusive.

For O=C1C(C=NCCN2CCOCC2)=C(O)c2ccccc21 the results were Sfp PPTase inh 14%, ClpP mod 28µM*, TCR activator -2%[46.1 µM] and uPA surface inh -4%.
Screening COc1ccc(C2=NN(C(=O)CSc3nc4ncc(Cl)cc4[nH]3)C(c3ccco3)C2)cc1 (stereo not drawn) returned Sfp PPTase inh -8%, TCR activator 2% and uPA surface inh -6%.
`Cc1ccc2c(c1)c1ncnc(N3CCN(c4ccccc4)CC3)c1n2C` gave Sfp PPTase inh -13%, ClpP mod 32µM*, TCR activator -4% and uPA surface inh 7%.
For COc1ccc(/C=N/NC(=S)NC2CCS(=O)(=O)C2)cc1OC (stereo not drawn) the results were Sfp PPTase inh 56µM*, ClpP mod 0%, TCR activator -4% and uPA surface inh -9%.
Screening CCc1ccc(Nc2ccc3nonc3c2[N+](=O)[O-])cc1 returned TCR activator 5% and uPA surface inh -2%.
For CCOC(=O)c1cnc(-n2nc(C)cc2C)nc1Nc1ccc(OC)cc1 the results were Sfp PPTase inh 19%, ClpP mod 0%, TCR activator -1% and uPA surface inh 4%.
`OC[C@H]1O[C@@H](c2nc3ccc(-c4nc(-c5ccc(Br)cc5)no4)cc3[nH]2)C[C@@H]1O` gave ClpP mod 2%.
For O=C(Nc1cccn(Cc2ccccc2)c1=O)NC1CCCCC1 the results were Sfp PPTase inh 4%, ClpP mod 20µM*, TCR activator -1% and uPA surface inh -2%.
For Cc1nc(N2CCN(C(=O)c3ccco3)CC2)c2c3c(sc2n1)CCCC3 the results were Sfp PPTase inh 5%, ClpP mod -7%, TCR activator 2%[46.1 µM] and uPA surface inh -18%.
Screening CC1CCCCN1S(=O)(=O)c1ccc(C(=O)Nc2ccccc2-c2nc3ccccc3[nH]2)cc1 (stereo not drawn) returned Sfp PPTase inh 17%, ClpP mod 13µM*, TCR activator -3%[46.1 µM] and uPA surface inh -3%.
`CC1CCCN(C(=O)COC(=O)c2n[nH]c3ccccc23)C1` (stereo not drawn) gave Sfp PPTase inh 10%, ClpP mod 22µM*, TCR activator -1% and uPA surface inh 1%.
CC1(C)CC(=O)c2cc(OCC(=O)N3CCN(c4ccccc4F)CC3)ccc2O1 was read as Sfp PPTase inh 0%, ClpP mod inconclusive and uPA surface inh 5%.
CCOC(=O)NC1(NCc2ccccc2)Oc2ccccc2O1 was read as Sfp PPTase inh 50µM*, ClpP mod -4%, TCR activator 0% and uPA surface inh -30%.
`CCN(CC)C(=O)CN1CCN(c2ncccn2)CC1` gave Sfp PPTase inh 89µM*, ClpP mod -1%, TCR activator 8% and uPA surface inh 7%.
Screening Cc1ccc(C(=O)CN2C(=O)NC3(CCc4ccccc43)C2=O)s1 (stereo not drawn) returned ClpP mod 1%, TCR activator 2% and uPA surface inh 2%.
`COc1ccc(Br)cc1CN(C)CC(=O)Nc1ccccc1Cl` gave Sfp PPTase inh -5%, ClpP mod 28µM*, TCR activator 0%[46.1 µM] and uPA surface inh 6%.
Screening CCOc1ccc(-n2c(SCC(=O)N3CCC(C)CC3)nc3c([nH]c4ccccc43)c2=O)cc1 returned ClpP mod 1%.
Screening Cc1ccc(Cn2cccc(NC(=O)NC3CCCCC3)c2=O)cc1 returned Sfp PPTase inh 18%, ClpP mod inconclusive, TCR activator 0% and uPA surface inh 1%.
`COc1ccc2c(C(=O)c3ccc(Cl)cc3)n(CCCC(N)=O)[n+]([O-])c2c1` gave ClpP mod -3%, TCR activator 0% and uPA surface inh -8%.
For Fc1ccccc1CN1CCCCCCC1 the results were Sfp PPTase inh 56µM*, ClpP mod 0%, TCR activator -3% and uPA surface inh -6%.
Nc1ccccc1N=Cc1ccc(-c2cccc(Cl)c2)o1 was read as Sfp PPTase inh 32µM*, TCR activator 5% and uPA surface inh -15%.
`O=c1c(CCc2ccccc2)nc2cnc(Oc3ccccc3)nc2n1C[C@H]1CCCO1` gave Sfp PPTase inh -14%.
Screening CSc1n[nH]c2nc3c(c(=O)n12)C1(CCCCC1)Cc1ccccc1-3 returned Sfp PPTase inh 18µM*, TCR activator -11% and uPA surface inh 5%.
Screening O=C(CSc1nnc2ccc(-c3ccccn3)nn12)Nc1ccccc1 returned ClpP mod 36%, TCR activator -1% and uPA surface inh 10%.
Screening c1ccc(Cn2c(SCc3cn4cccnc4n3)nnc2-c2ccco2)cc1 returned Sfp PPTase inh 15%, ClpP mod 16µM*, TCR activator -3% and uPA surface inh -11%.
For Cc1ccc(-n2nc3c(c2NC(=O)c2ccc(F)c(F)c2)CS(=O)(=O)C3)cc1 the results were Sfp PPTase inh 3%, ClpP mod 28µM*, TCR activator 3% and uPA surface inh inconclusive.
Screening Cc1ccccc1-n1c(=O)cc(N2CCc3ccccc32)[nH]c1=O returned Sfp PPTase inh 56µM*, ClpP mod -1%, TCR activator 3% and uPA surface inh inconclusive.
Screening Cc1ccc(C)c(S(=O)(=O)N2CCN(C(=O)c3n[nH]c(=O)c4ccccc34)CC2)c1 returned ClpP mod 0%, TCR activator 2% and uPA surface inh 2%.
CCc1nc2sc3c(c2c(=O)o1)CCCC3 was read as Sfp PPTase inh 25µM*, ClpP mod -3%, TCR activator -5% and uPA surface inh 2%.
Screening CCCN(Cc1cccs1)C(=O)Nc1ccc(Br)c(C)c1 returned ClpP mod 1%.
Screening Fc1cc2nccnc2cc1N1CCSCC1 returned Sfp PPTase inh 13% and ClpP mod -1%.
`OC(c1nc2ccccc2[nH]1)C(O)c1nc2ccccc2[nH]1` (stereo not drawn) gave Sfp PPTase inh 7%, ClpP mod 1% and uPA surface inh -2%.
Screening O=C(c1ccccc1Cl)N1CCC(n2cccc2)CC1 returned Sfp PPTase inh 1%, ClpP mod -16%, TCR activator -11% and uPA surface inh 9%.
COc1cc(/C=N/Nc2nc(=O)[nH]nc2C)ccc1O was read as Sfp PPTase inh 56µM*, ClpP mod 0%, TCR activator -3% and uPA surface inh 4%.
`CC1C(=O)NN=C1C(=O)N/N=C\C(Br)=C\c1ccccc1` (stereo not drawn) gave Sfp PPTase inh 50µM*, TCR activator -6% and uPA surface inh -17%.
c1ccc(-c2ccc(-c3nc(-c4cccnc4)no3)cc2)cc1 was read as Sfp PPTase inh -17%, ClpP mod 14µM*, TCR activator 5% and uPA surface inh -22%.
For Cc1ccc(S(=O)(=O)N2CN(Cc3ccco3)c3nc4ccccc4nc32)cc1C the results were Sfp PPTase inh 40µM*, ClpP mod -17%, TCR activator -8% and uPA surface inh 17%.
